An excerpt weighted towards active compounds, which were near 9.2% of everything screened.
SMN2 splice up: increases expression of the SMN2 splice variant; 210,000 tested, 2.8% active; Potency, µM (highest dose often 46.1 µM), for inactives: top-dose activity change, positive = activation, hits mostly activators; HEK293 SMN2-luciferase splicing reporter, luminescence, 30-36 h; note: % of control where 0% means no effect; nearly all actives have a fitted effect of over 55% in size
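qHTS luciferase splicing reporter: luminescence rises when SMN2 exon 7 is included in transfected HEK293 cells. Compound exposure lasted 30-36 h at 37C, with 4.5 mM final sodium butyrate as control, followed by a ONE-Glo read.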
Rab9 prom act: activates the Rab9 promoter | Huh7 Rab9 promoter-luciferase reporter, luminescence, 24 h | Potency, µM (highest dose often 9.22 µM), for the others: at the top dose activation, negative = inhibition, actives largely listed as activators | 320,000 tested, 2.8% active | AID 485297; note: % of control where 0% means no effect; nearly all actives have a fitted effect of over 60% in size
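Promoter activation is measured as luciferase luminescence in Huh7 cells stably transfected with a Rab9 promoter–luciferase construct, following 24 h compound exposure at 37 °C and 10 min reagent incubation at ambient temperature.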
ELG1 DNA repair: inhibitors of ELG1-dependent DNA repair in HEK293T cells. 330,000 tested, 2.3% active. Potency, µM (doses to about 46.1 µM), for inactives: top-dose activity change, negative = inhibition, most hits filed as inhibitors. AID 504467. HEK293T ELG1-luciferase reporter, luminescence, 16 h; DNA damage induced by 5-fluorouridine; note: % is set by controls: 0 for no effect and ±100 for the full control effect; nearly all actives have a fitted effect of over 55% in size
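Cells (2,000 per well) received 5-fluorouridine plus test compound or DMSO and were incubated 16 hr at 37 °C, 5% CO2. Luciferase activity was read by luminescence 30 min after ONE-Glo addition; signal suppression marked inhibition of damage-induced ELG1 function.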
ELG1 genotox: inducers of genotoxicity in HEK293T ELG1-luciferase cells | HEK293T ELG1-luciferase reporter, luminescence, 16 h | Potency, µM (top dose mostly 46 µM), without a hit: at the top dose activity change, positive = activation, actives largely listed as activators | 330,000 tested, 1.3% active; note: % of control where 0% means no effect; nearly all actives have a fitted effect of over 60% in size
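After overnight (16 hr) compound treatment at 37 °C, ELG1-luciferase HEK293T cells were lysed with ONE-Glo; luminescence quantified 30 min later at room temperature.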
FLuc counter: firefly luciferase modulation, counter-screen for miR-21 project; P08659; purified FLuc, Km substrates, luminescence inhibition; Potency, µM (titrated, usually from 57.5 µM), without a hit: top-dose activity change, negative = inhibition, hits mostly inhibitors; 360,000 tested, 6.9% active; AID 588342;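 note: plate controls were vehicle for no effect and reference inhibitor for full effect; nearly all actives have a fitted effect of over 55% in size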
Target sequence (P08659 whole entry, looked up): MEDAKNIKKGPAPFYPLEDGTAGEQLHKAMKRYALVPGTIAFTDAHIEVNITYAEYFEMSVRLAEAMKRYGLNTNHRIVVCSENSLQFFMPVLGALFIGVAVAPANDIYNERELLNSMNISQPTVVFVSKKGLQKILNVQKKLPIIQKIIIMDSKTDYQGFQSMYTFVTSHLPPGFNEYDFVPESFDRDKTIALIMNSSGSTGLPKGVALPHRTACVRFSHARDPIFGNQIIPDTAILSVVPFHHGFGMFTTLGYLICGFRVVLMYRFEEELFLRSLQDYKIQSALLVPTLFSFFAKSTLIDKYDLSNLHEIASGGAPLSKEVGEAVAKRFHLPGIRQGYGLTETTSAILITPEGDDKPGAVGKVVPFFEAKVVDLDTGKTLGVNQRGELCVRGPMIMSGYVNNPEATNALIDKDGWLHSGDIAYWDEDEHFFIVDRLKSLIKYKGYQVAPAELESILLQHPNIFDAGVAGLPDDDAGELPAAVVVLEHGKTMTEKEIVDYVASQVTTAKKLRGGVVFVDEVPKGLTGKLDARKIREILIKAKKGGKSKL
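Biochemical qHTS of compounds, final roughly 60 µM downward over six points, against 10 nM purified firefly luciferase using Km concentrations of substrates (10 uM D-luciferin, 10 uM ATP) in Tris acetate pH 7.5 buffer; luminescence output.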
NPC1 promoter act: activators of NPC1 promoter; Huh7 NPC1 promoter luciferase reporter, 24 h; Potency, µM (series often up to 9.22 µM), for inactives: at the highest dose activation, most hits filed as activators; 320,000 tested, 2.4% active; note: % of control where 0% means no effect; nearly all actives have a fitted effect of over 60% in size
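Luciferase expression driven by the NPC1 promoter was measured in stably transfected Huh7 cells after a 24 h compound incubation, using a luciferase reagent and a luminescence read.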
* hit, by the source's call; ? = inconclusive; · = not tested or not shown; [ ] = remark or other dose. Calls come from the whole dose curve; as a rule, active = well fitted curve in the direction sought with a large enough effect; inconclusive = small, poorly fitted or top-dose-only effect, or another doubt; inactive = no such curve, though single readings can be large; an effect the other way counts as inactive or inconclusive. Potency is the fitted concentration of half-maximal effect.

SMILES | SMN2 splice up | Rab9 prom act | ELG1 DNA repair | ELG1 genotox | FLuc counter | NPC1 promoter act
CCCN(CCC)C(=O)Cn1c(=O)n(-c2cccc(OC)c2)c(=O)c2c3c(sc21)CCCC3 | -2% | · | · | · | 3% | ·
C=CCn1cc(/C=C/c2cc[n+](C)cc2)c2ccccc21 | · | -48% | ? | -13% | -1% | -44%
Nc1c2c(nc3ccc(Br)cc13)N(c1ccccc1)CC2 | 16% | 22% | 18% | 11% | ? | 13%
CSc1nc(N)c2ncn([C@@H]3O[C@H](COP(=O)(O)OP(=O)(O)O)C(O)[C@H]3O)c2n1 (stereo partly specified) | · | -4%[46.1 µM] | · | · | · | 7%[46.1 µM]
Cc1ccc(C(=O)/C=C/c2ccco2)c(O)c1 | 15% | 0% | ? | ? | 9.5µM* | -2%
Cc1cc(/C=N/NC(=O)c2ccncc2)c(C)n1-c1cccc(C(F)(F)F)c1 | · | -5% | 5% | 4% | -2% | -2%
C[C@@]12C[C@H](O)C3[C@H](CCC4=CC(=O)CC[C@]43C)[C@H]1CC[C@@H]2c1csc(-c2ccccc2)n1 (stereo partly specified) | -8%[9.22 µM] | · | · | · | · | ·
c1ccc(CCc2cccnc2)nc1 | -4%[9.22 µM] | · | · | · | · | ·
N#C/C(=C\c1cccs1)C(=O)Nc1ccccn1 | · | 1.6µM* | ? | ? | 3.4µM* | 2.2µM*
CCC(C(=O)Nc1cccc(Cl)c1C)n1nc(C)c2sc3ccccc3c2c1=O (stereo unspecified) | · | · | · | · | 11µM* | ·
CCCCOc1ccc(-c2nnc(N)s2)cc1 | 20% | ? | ? | ? | 7.6µM* | 28%
C[C@@H]1C[C@H](O)c2cc(Cl)ccc2N1 | 10% | 1% | -15% | 1% | -2% | -2%
Cc1cc(C)cc(NC(=S)/N=C(\N)Nc2nc(C)c3ccccc3n2)c1 | -66% | -18% | 18µM* | -5% | -2% | -8%
O=C(NCCCc1ccccc1)c1ccc([N+](=O)[O-])cc1Cl | · | ? | ? | ? | 8.5µM* | ?
CCCCc1ccc(-c2nc(N)n[nH]2)cc1 | 6.3µM* | 1.6µM* | ? | ? | 6µM* | 3.2µM*
COc1ccc(OC)c(C(=O)COC(=O)c2cccnc2SC)c1 | · | -8% | -18% | 0% | -3% | -9%
CCc1ccc(CNC(=O)c2ccc(NC(=O)N3CC(C)Sc4ccccc43)cc2)cc1 (stereo unspecified) | 2% | · | · | · | 2% | ·
O=C(Nc1ccc(Cl)cc1)N(Cc1nc2ccccc2c(=O)[nH]1)Cc1cccs1 | -31% | 0% | 18µM* | -10% | -11% | -1%
Cc1ccccc1C(=O)Nc1ccc2c(c1)OCO2 | 0.79µM* | 0.45µM* | ? | 1.6µM* | 4.8µM* | 0.45µM*
COc1cc(NC(=O)c2cccc3c2C(=O)N(Cc2cccnc2)C3)cc(OC)c1OC | ? | -8% | 9.2µM* | 0% | 1% | -6%
OCc1cnc(SCc2cccc(F)c2)n1Cc1ccc(F)cc1 | · | · | · | · | 4% | ·
COc1ccc(C(=O)Nc2cccc(C(=O)N3CCN(C)CC3)c2)cc1 | ? | ? | 25% | 7% | -10%[2.3 µM] | ?
CC(=O)Oc1ccccc1C1C[C@]2(C)CC(=O)NC2N1C(C)=O (stereo partly specified) | · | 2% | -8% | 2% | 0% | 0%
O=C(NC(c1cccnc1)C(F)(F)F)c1cc(COc2ccc3c(c2)CCCC3)on1 (stereo unspecified) | · | 6% | ? | 12% | 15µM* | -3%
Nc1[nH]nc2nc(N3CCCC3)nc(-c3ccccc3)c12 | -5% | -1% | -1% | 3% | 2% | 5%
SMILES | SMN2 splice up | Rab9 prom act | ELG1 DNA repair | ELG1 genotox | FLuc counter | NPC1 promoter act
COc1ccc2c(c1)CCN1C2CCN2C(=O)CCC21 (stereo unspecified) | · | -5%[1.84 µM] | 8% | 0% | 3% | -1%
O=C(NCCCc1ccncc1)C1CCC(=O)N(CCc2cccc(F)c2)C1 (stereo unspecified) | · | -8% | 2% | -7% | 2% | -2%
CCCn1c(NC(=S)Nc2ccccc2)nc2ccccc21 | 6% | -4% | ? | ? | ? | -2%
COc1cccc(N2CCN(C(=O)C3Cc4ccccc4N3C(C)=O)CC2)c1 (stereo unspecified) | · | · | · | · | -8% | ·
CCn1c(SCC(=O)N/N=C/c2c[nH]c3ccccc23)nnc1-c1ccc(Cl)cc1 | 1% | -5% | ? | -10% | ? | -4%
Cc1c(NC(=O)c2ccc3c4c(cccc24)CC3)c(=O)n(-c2ccccc2)n1C | -8% | 1% | ? | -11% | -5% | -1%
CCOc1ccc(C(=O)NCC(=O)OCCCOC(=O)CNC(=O)c2ccc(OCC)cc2)cc1 | · | -2% | -8% | 9% | ? | -4%
COc1ccc(OC)c(NC(=O)c2ccc(Cl)cc2)c1 | -2% | 3% | 5% | 2% | ? | 1%
O=C(NNC1=Nc2ccccc2SC1)c1cccc([N+](=O)[O-])c1 | · | 0% | 16µM* | -9% | 2% | -3%
Cc1c(NC(=O)/C(C#N)=C/c2ccc(-c3cc(Cl)ccc3Cl)o2)c(=O)n(-c2ccccc2)n1C | -40% | -12% | 18µM* | -12% | 2% | -2%
CCn1c(/N=C/c2c[nH]c3ccccc23)nc2ccccc21 | · | -3% | 2% | 0% | 0.54µM* | 0%
COc1ccc(Cc2nc(C(=O)Nc3ccc(OC)cc3)cs2)cc1 | -29% | -7% | ? | ? | 24µM* | 0%
CC(C)c1ccc(Cc2cnc(NC(=O)c3ccc4c(c3)CC(c3ccccc3)OC4=O)s2)cc1 (stereo unspecified) | -11% | · | · | · | -3% | ·
CCOC(=O)N1CCC(NC(=O)c2ccc3c(c2)N(Cc2ccc(Cl)cc2)C(=O)c2ccccc2S3=O)CC1 (stereo unspecified) | -13% | · | · | · | -2% | ·
COc1ccc(-c2cc(C(=O)NCCCn3ccnc3)c3ccccc3n2)c(OC)c1 | · | -2% | -8% | 3% | -4% | -2%
COc1cccc2sc(N(C)c3ccccc3)nc12 | 8.9µM* | 0.5µM* | ? | 1.6µM* | 0.85µM* | 1.3µM*
CC(C)(C)C1CCC(=NNc2nc3ccccc3[nH]2)CC1 (stereo unspecified) | 29% | 17% | -1% | 0% | 13µM* | 2%
Cn1cccc1/C=C1\SC(=Nc2ccc(O)cc2)NC1=O | · | -6% | ? | 16µM* | ? | 23%
COc1cccc(-c2ccc3ncnc(NCc4cccs4)c3c2)c1 | -23% | -4% | 15µM* | -8% | 0% | -1%
CC(C(=O)NC1C=CS(=O)(=O)C1)N1C(=O)/C(=C/c2cccc(Cl)c2)SC1=S (stereo unspecified) | · | 0% | -9% | 3% | 15µM* | -1%
Cc1cccc(NC(=O)CSc2nc(C)c(Cc3ccccc3)c(=O)[nH]2)c1C | 3% | -6% | 4% | 0% | -3% | -2%
CCCNC(=O)Cn1nc(C)c2c(C)n(-c3ccccc3)nc2c1=O | · | · | · | · | -4% | ·

Bioassay records from PubChem.
